A selection: hits, their analogues and other compounds. The true share with any hit is near 7.3%.
Rab9 promoter act – qHTS Assay for Rab9 Promoter Activators; Huh7 Rab9 promoter-luciferase reporter, luminescence, 24 h; Potency, µM (top dose mostly 9.22 µM), for the others: at the top dose activation, negative = inhibition, hits mostly activators; actives 2.8% (n = 320,000); AID 485297, 2010; also: % of control where 0% means no effect; nearly all actives have a fitted effect of over 60% in size
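Luciferase signal after 10 min detection reagent at ambient indicates Rab9 promoter upregulation; stably transfected Huh7 cells were treated 24 h with compound in DMSO at 37 °C, 5% CO2.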
SMN2 splice enh – qHTS Assay for Enhancers of SMN2 Splice Variant Expression. actives 2.8% (n = 210,000). HEK293 SMN2-luciferase splicing reporter, luminescence, 30-36 h. AID 1458, 2008. Potency, µM (series often up to 46.1 µM), for inactives: top-dose activity change, positive = activation, hits mostly activators; also: % of control where 0% means no effect; nearly all actives have a fitted effect of over 55% in size
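HEK293 cells carry an SMN2 […]–luciferase reporter in which exon 7 inclusion puts luciferase in frame. Cells were plated 10-12 h before compound addition, then incubated 30-36 h at 37C. ONE-Glo luminescence was read; sodium butyrate at 4.5 mM final served as control.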
ELG1 genotoxic – qHTS screen for small molecules that induce genotoxicity in human embryonic kidney (HEK293T) cells expressing luciferase-tagged ELG1. HEK293T ELG1-luciferase reporter, luminescence, 16 h. actives 1.3% (n = 330,000). AID 504466, 2011. Potency, µM (series often up to 46 µM), for inactives: at the highest dose activity change, positive = activation, actives largely listed as activators; also: % of control where 0% means no effect; nearly all actives have a fitted effect of over 60% in size
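ELG1-luciferase HEK293T cells, 2,000/well; compound pinned in; 16 hr, 37 °C, 5% CO2; ONE-Glo, 30 min RT; luminescence on CCD imager.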
Luc counter – Counterscreen for Luciferase (Kinase-Glo TM) Inhibition | actives 0.28% (n = 200,000) | Potency, µM (top dose mostly 38.3 µM), inactives show top-dose activity change, negative = inhibition, most hits filed as inhibitors | Luciferin 4-monooxygenase (Photuris pensylvanica), Q27757 | Kinase-Glo luciferase, ATP luminescence, 8 min | AID 1379, 2008; also: % is scaled to controls: 0 for no effect and ±100 for the full control effect; nearly all actives have a fitted effect of over 60% in size
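Compounds were added to a substrate mix at pH 7.2 (50 mM imidazole, 10 uM ATP, within the enzyme's linear range), followed by Kinase-Glo detection reagent; luminescence was measured after 8 minutes at ambient temperature.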
NPC1 promoter act – qHTS Assay for NPC1 Promoter Activators. AID 485313, 2010. actives 2.4% (n = 320,000). Potency, µM (highest dose often 9.22 µM), for the others: at the top dose activation, usual class: activators. Huh7 NPC1 promoter luciferase reporter, 24 h; also: % of control where 0% means no effect; nearly all actives have a fitted effect of over 60% in size
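Luminescence read-out of NPC1 promoter-driven luciferase in stably transfected Huh7 cells; compounds delivered in DMSO and left 24 h at 37C, 5% CO2, qHTS titration format.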
FLuc modulator – qHTS profiling assay for firefly luciferase inhibitor/activator using purifed enzyme and Km concentrations of substrates (counterscreen for miR-21 project). purified FLuc, Km substrates, luminescence inhibition. Potency, µM (series often up to 57.5 µM), for the others: at the highest dose activity change, negative = inhibition, actives largely listed as inhibitors. actives 6.9% (n = 360,000). AID 588342, 2011;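 also: plate controls were vehicle for no effect and reference inhibitor for full effect; nearly all actives have a fitted effect of over 55% in size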
Target sequence (P08659 whole entry, looked up): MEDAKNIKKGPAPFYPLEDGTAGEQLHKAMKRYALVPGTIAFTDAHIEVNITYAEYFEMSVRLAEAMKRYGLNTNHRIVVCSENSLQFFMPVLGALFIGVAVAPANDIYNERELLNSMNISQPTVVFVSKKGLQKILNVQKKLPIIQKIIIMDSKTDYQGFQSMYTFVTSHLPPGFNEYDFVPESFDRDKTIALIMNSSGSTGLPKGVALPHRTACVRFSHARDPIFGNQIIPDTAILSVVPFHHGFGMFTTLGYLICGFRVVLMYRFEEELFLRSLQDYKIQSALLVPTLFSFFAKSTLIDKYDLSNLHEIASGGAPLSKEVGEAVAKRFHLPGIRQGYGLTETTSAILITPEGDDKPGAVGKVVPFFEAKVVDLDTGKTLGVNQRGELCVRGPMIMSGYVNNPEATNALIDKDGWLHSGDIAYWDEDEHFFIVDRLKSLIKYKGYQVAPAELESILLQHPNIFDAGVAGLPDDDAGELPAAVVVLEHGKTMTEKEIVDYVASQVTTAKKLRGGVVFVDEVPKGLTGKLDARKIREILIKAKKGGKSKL
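Purified P. pyralis luciferase (10nM final) with 10uM D-luciferin and 10uM ATP (Km levels) in 50mM Tris acetate pH 7.5, 10mM Mg acetate, 0.01% Tween-20, 0.05% BSA; qHTS 6-point titration, ~60 µM downward; luminescence read.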
* marks the source's active call; other numbers are inactive results; ? = inconclusive; / = no result given; [ ] = remark or other dose. Calls follow the shape of the dose curve; as a rule, active = well fitted curve in the direction sought with a large enough effect; inconclusive = small, poorly fitted or top-dose-only effect, or another doubt; inactive = no such curve, though single readings can be large; an effect the other way counts as inactive or inconclusive. Potency is read from the fitted curve at half-maximal effect.

SMILES	Rab9 promoter act	SMN2 splice enh	ELG1 genotoxic	Luc counter	NPC1 promoter act	FLuc modulator
COc1ccc(-c2nc3ccccc3nc2-c2ccccc2)cc1	-21%	/	-5%	2%	-5%	5%
Cc1cnc(NC(=O)CSc2nnc(-c3ccccc3)o2)s1	2µM*	10µM*	?	0%	3.5µM*	-8%
NC(=NCc1ccco1)NC(=O)c1ccc(Cl)cc1	?	/	?	/	?	17µM*
O=c1oc2ccccc2nc1/C=C(\O)c1ccc(Br)cc1	12%	/	0%	/	9%	24µM*
COc1cccc(CNC(=O)C2CCCN(S(=O)(=O)c3ccc4c(ccn4C)c3)C2)c1OC (stereo unspecified)	/	/	/	/	/	5%
COC(=O)c1ccccc1N/C=C/C(=O)c1ccc(Br)cc1	?	11µM*	18%	-6%	25%	17µM*
COc1ccc(NC(=O)/C(C#N)=C/c2ccc(Br)o2)cc1	18%	?	2%	-1%	10%	-11%
Cc1cc(C)c2oc(-c3cccc(N)c3)nc2c1	?	/	?	/	3.5µM*	3.8µM*
CC1CCc2sc(C(=O)NNS(=O)(=O)c3ccc(F)c(F)c3F)cc2C1 (stereo unspecified)	0%	/	6%	/	0%	11µM*
COc1cc(SC)ccc1C(=O)Nc1c(C)cccc1C	-2%	-17%	1%	0%	-6%	-8%
CCCc1ccc(-c2csc(NC(=O)C3=COCCO3)n2)cc1	1.3µM*	/	11%	/	1.1µM*	/
CCOC(=O)Cc1ccc(NC(=O)NCc2c(-n3cccc3)sc3c2CCCC3)cc1	/	/	/	/	/	-3%
COc1cc(/C=N\n2cnnc2)ccc1OCC(=O)Nc1ccc(C)cc1	3%	-13%	1%	-3%	-3%	4%
CC(NC(=O)c1ccc(Cn2c(SCc3ccccc3)nc3cccnc32)cc1)c1ccccc1 (stereo unspecified)	/	/	/	/	/	-2%
O=C(O)c1cc(=O)[nH]c(=S)[nH]1	/	-6%[9.22 µM]	/	-3%[7.66 µM]	/	/
COc1cccc(CN2CCc3nc(Nc4ccc5c(c4)OCCO5)ncc3C2)c1	/	/	/	/	/	24µM*
COc1ccc(C(=O)/C=C/c2cccs2)c(OC(=O)c2cccc([N+](=O)[O-])c2)c1	?	?	8%	0%	27%	4.8µM*
COc1ccccc1NC(=O)COC(=O)CNC(=O)c1ccc(OC)c(OC)c1	21%	5µM*	18µM*	-1%	14%	-1%
Cc1ccc(C(=O)Cn2nnc3ccccc32)cc1C	0.79µM*	?	?	0%	1.4µM*	4.8µM*
Clc1ccc(-c2nnc(N3CCCC3)nn2)cc1	0.32µM*	6.3µM*	?	-10%	?	1.2µM*
COc1cccc2oc3ccc(C#CC4(N)CCCCC4)cc3c(=O)c12	?	/	18µM*	/	?	6µM*
Cc1nc(C)c(C(=O)N/N=C/c2c[nH]c3ccccc23)s1	-6%	11%	9%	15%	-4%	?
Cc1noc(/C=C/Nc2ccc(F)cc2F)c1[N+](=O)[O-]	1.4µM*	4µM*	16µM*	?	?	2.1µM*
COc1ccc(Cl)cc1NS(=O)(=O)c1c(C)nc2scc(C)n2c1=O	/	9%	/	/	/	6%
c1ccc2oc(NC3=NCN(CC4CCCO4)CN3)nc2c1 (stereo unspecified)	4µM*	13µM*	10µM*	-2%	?	17µM*
SMILES	Rab9 promoter act	SMN2 splice enh	ELG1 genotoxic	Luc counter	NPC1 promoter act	FLuc modulator
Cc1ccc(-c2cc(C(=O)N3CCCCC3)c3ccccc3n2)cc1C	8%	/	5%	/	18%	2.4µM*
O=C(Nc1ccncc1)c1sc2ccccc2c1Cl	?	?	2%	-4%	?	?
Cc1nc2ccc(N=NC3=C(O)CC(C)(C)CC3=O)cc2s1	2%	?	?	-5%	-2%	4.3µM*
C/C(=N\NC(=O)c1cccc(O)c1)c1cccc(NC(=O)c2ccc(F)cc2)c1	14%	/	3%	/	?	1.9µM*
COC(=O)c1cc(-c2ccc(C)cc2)c2c(=O)n(C)c(=O)n(C)c2n1	/	-2%	/	/	/	2%
COc1ccc2c(c1)O[C@@H](c1cccc(C(F)(F)F)c1)[C@H](OC(=O)NCCOc1ccccc1)C2=O	/	-1%	/	2%	/	/
O=C(Nc1ccccc1OC(=O)c1ccc(Cl)cc1)c1ccc(Cl)cc1	3.2µM*	31%	16%	1%	?	-10%
COc1ccc(C(=O)N2CCN(c3nc4c(C)c(Cl)ccc4s3)CC2)c(OC)c1	/	/	/	/	/	-18%
COc1ccc(S(=O)(=O)Nc2cc(-c3cn4ccccc4n3)ccc2C)cc1	/	8%	/	/	/	?
Cc1ccccc1-c1nnc(SCc2ccc(F)cc2)o1	24%	-9%	?	3%	?	15µM*
N/C(=N\OC(=O)C1CCCCC1)c1cccnc1	6%	-8%	3%	-4%	7%	19µM*
CCC(C)NC(=O)c1nn(-c2ccc(C)cc2)nc1CO (stereo unspecified)	/	-5%	/	/	/	0%
O=C(c1ccc2c(c1)N(Cc1ccc(F)cc1)C(=O)c1ccccc1S2=O)N1CCC(Cc2ccccc2)CC1 (stereo unspecified)	/	-51%	/	/	/	-1%
O=C(N/N=C1\CCc2ccccc21)c1ccncc1	?	20µM*	?	-5%	?	21µM*
O=C(N/N=C/c1cn(-c2cccs2)nc1-c1ccccc1)c1ccccc1Br	8%	?	3%	1%	7%	6.7µM*
Cc1ccc(NC(=O)C2CCCN(c3ncnc4onc(C)c34)C2)cc1Cl (stereo unspecified)	/	/	/	/	/	1%
COc1ccc2c(c1)CCc1c(C(=O)NCc3cccnc3)noc1-2	15%	-1%	21µM*	0%	26%	?
O=C(c1ccco1)N1CCN(C(=O)c2ccc(COc3ccc4c(c3)CCC4)o2)CC1	?	14%	-7%	-5%	19%	?
O=C(O)c1cccc(NC(=S)N/N=C/c2cccnc2)c1	?	16%	?	0%	?	11µM*
CCOc1ccccc1OCCn1nnc2ccccc21	-6%	/	?	-1%	0%	3%
CCCn1c(O)c(N=Nc2ccc3ccccc3n2)c2ccccc21	0.71µM*	?	?	-5%	1µM*	8.5µM*
O=C(O)c1cc(-c2ccccc2)nc2nc(N3CCCCC3)sc12	0%	5%	13%	0%	-2%	17µM*
CCOc1ccc2oc(C(=O)Nc3nccs3)c(C)c2c1	/	/	2.6µM*	/	/	/

Compound activity deposited in PubChem by National Center for Advancing Translational Sciences (NCATS).
